Results taken from PubChem BioAssay (NCI).
The panel holds about 79,000 compounds, 15% with a hit somewhere; the sample as a whole holds those more often. No stated cut-off is given here; in the data, active means growth inhibition above about 70%; inactive means the rest.

How the values were obtained:
[1] = NCI Yeast Anticancer Drug Screen. Data for the rad52 strain (AID 147);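 further: 0% = growth of vehicle-treated control cultures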; conditions: S. cerevisiae rad52 mutant growth inhibition, active compounds read high
Summary of the method: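 DNA repair-defective yeast; compound exposure; growth scored against vehicle controls.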

[2] = NCI Yeast Anticancer Drug Screen. Data for the wt1 strain (AID 149);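 further: 0% = growth of vehicle-treated wt1 cultures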; conditions: S. cerevisiae wt1 strain (SPY 50644) growth inhibition, active compounds read high
Summary of the method: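 Yeast wt1 strain exposed to compounds; growth inhibition measured relative to vehicle-treated controls.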

[3] = NCI Yeast Anticancer Drug Screen. Data for the rad50EPP+ strain (AID 151);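 further: 0% = growth of vehicle-treated control cultures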; conditions: S. cerevisiae rad50 mutant strain, active compounds read high
Summary of the method: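 rad50EPP+ yeast treated with test compounds. Readout: growth vs vehicle control.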

[4] = NCI Yeast Anticancer Drug Screen. Data for the mgt1 strain (AID 153); conditions: S. cerevisiae mgt1 mutant growth inhibition, active compounds read high
Summary of the method: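 Growth inhibition relative to vehicle controls was scored for the mgt1 yeast strain after compound exposure.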

[5] = NCI Yeast Anticancer Drug Screen. Data for the rad50 strain (AID 155);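 further: 0% = growth of vehicle-only cultures of the same strain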; conditions: S. cerevisiae rad50 strain growth inhibition, active compounds read high
Summary of the method: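 Yeast carrying a defined DNA repair defect were exposed to test compounds, and growth was compared with vehicle-treated controls to give percent inhibition.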

[6] = NCI Yeast Anticancer Drug Screen. Data for the mec2-1 strain (AID 157); conditions: S. cerevisiae mec2-1 strain, active compounds read high
Summary of the method: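 Growth inhibition is read against vehicle-treated controls after compound exposure of the mec2-1 yeast strain, which is defective in DNA damage repair or cell cycle control.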

[7] = NCI Yeast Anticancer Drug Screen. Data for the rad14 strain (AID 159);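 further: 0% = growth of vehicle-treated control cultures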; conditions: S. cerevisiae rad14 strain growth inhibition, active compounds read high
Summary of the method: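 Yeast cells carrying a defined DNA-repair defect were exposed to compounds, and growth inhibition was calculated relative to vehicle-treated control cultures.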

[8] = NCI Yeast Anticancer Drug Screen. Data for the sgs1 mgt1 strain (AID 161);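 further: 0% = growth of cultures given vehicle only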; conditions: S. cerevisiae sgs1 mgt1 strain, active compounds read high
Summary of the method: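 Percent growth inhibition was derived by comparing compound-exposed mutant yeast with vehicle-exposed cultures. The strain carries alterations in DNA damage repair.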

[9] = NCI Yeast Anticancer Drug Screen. Data for the CLN2oe strain (AID 163);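 further: 0% = growth of vehicle-only control cultures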; conditions: S. cerevisiae CLN2oe strain, active compounds read high
Summary of the method: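 Compound-treated yeast; growth vs vehicle ctrl = % inhibition. Genetically altered strain (cell-cycle control).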

[10] = NCI Yeast Anticancer Drug Screen. Data for the cln2 rad14 strain (AID 165);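 further: 0% = growth equal to vehicle treated cultures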; conditions: S. cerevisiae cln2 rad14 strain, active compounds read high
Summary of the method: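 Growth inhibition, relative to vehicle-treated controls, is the read-out. The test organism is a yeast strain with defined genetic alterations, cln2 rad14.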

[11] = NCI Yeast Anticancer Drug Screen. Data for the bub3 strain (AID 167); conditions: S. cerevisiae bub3 mutant strain, active compounds read high
Summary of the method: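 Compounds were applied to a genetically altered yeast strain carrying a cell-cycle control defect. Growth inhibition was scored against vehicle-treated controls.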

[12] = NCI Yeast Anticancer Drug Screen. Data for the wt2 strain (AID 169);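 further: 0% = growth of vehicle-treated yeast cultures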; conditions: S. cerevisiae wt2 strain growth inhibition, active compounds read high
Summary of the method: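 Compound exposure of yeast; growth compared with vehicle controls; inhibition reported.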

[13] = NCI Yeast Anticancer Drug Screen. Data for the mlh1 strain (AID 171);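 further: 0% = growth of vehicle-treated control cultures of the same strain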; conditions: S. cerevisiae mlh1 strain growth inhibition, active compounds read high
Summary of the method: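 Compounds are applied to a genetically altered yeast strain, and its growth is compared with that of vehicle-treated cultures to give percent inhibition.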

[14] = NCI Yeast Anticancer Drug Screen. Data for the sgs1 strain (AID 173);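 further: 0% = growth of vehicle-only control cultures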; conditions: S. cerevisiae sgs1 mutant, active compounds read high
Summary of the method: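 Compounds applied to genetically altered yeast; growth compared with vehicle-treated cultures to give % inhibition.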

[15] = NCI Yeast Anticancer Drug Screen. Data for the mlh1 rad18 strain (AID 175); conditions: S. cerevisiae mlh1 rad18 strain growth inhibition, active compounds read high
Summary of the method: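 Cells of a genetically altered yeast strain, deficient in DNA damage repair, were treated with compound. Their growth was then compared with that of vehicle-treated cultures to give inhibition.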

[16] = NCI Yeast Anticancer Drug Screen. Data for the rad18 strain (AID 177); conditions: S. cerevisiae rad18 mutant growth inhibition, active compounds read high
Summary of the method: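 Compounds are applied to a repair-deficient yeast strain, and growth is compared with that of vehicle-treated cultures to give percent inhibition.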

[17] = at 5.0 µM (retest, dose inferred, filed as 0.5)
[18] = at 50.0 µM (retest, dose inferred, filed as 5.0)

Measured: growth inhibition

O=c1[nH]c(-c2ccccc2)nc2c1sc1nc3ccccc3n12
inactive: [1]; at 1.2 µM -15% | [1]; at 3.7 µM -31% | [1]; at 11.0 µM -23% | [1]; at 33.0 µM -15% | [1]; at 100.0 µM -18% | [2]; at 1.2 µM -24% | [2]; at 3.7 µM -25% | [2]; at 11.0 µM -20% | [2]; at 33.0 µM -25% | [2]; at 100.0 µM -17% | [3]; at 1.2 µM -2% | [3]; at 3.7 µM -31% | [3]; at 11.0 µM -36% | [3]; at 33.0 µM -40% | [3]; at 100.0 µM -31% | [4]; at 1.2 µM -20% | [4]; at 3.7 µM -18% | [4]; at 11.0 µM -17% | [4]; at 33.0 µM -8% | [4]; at 100.0 µM -25% | [5]; at 1.2 µM 11% | [5]; at 3.7 µM 5% | [5]; [17] 8% | [5]; at 11.0 µM -8% | [5]; at 33.0 µM -13% | [5]; [18] 56% | [5]; at 50.0 µM 13.4% | [5]; at 100.0 µM -9% | [6]; at 1.2 µM -34% | [6]; at 3.7 µM -23% | [6]; [17] 5% | [6]; at 11.0 µM -30% | [6]; at 33.0 µM -19% | [6]; [18] 9% | [6]; at 50.0 µM -15.2% | [6]; at 100.0 µM -27% | [7]; at 1.2 µM -24% | [7]; at 3.7 µM -22% | [7]; at 11.0 µM -24% | [7]; at 33.0 µM -14% | [7]; at 100.0 µM -11% | [8]; [17] 7% | [8]; [18] 62% | [8]; at 50.0 µM -30.5% | [9]; at 1.2 µM -52% | [9]; at 3.7 µM -72% | [9]; at 11.0 µM -39% | [9]; at 33.0 µM -23% | [9]; at 100.0 µM -20% | [10]; [17] 14% | [10]; [18] 19% | [10]; at 50.0 µM 5.95% | [11]; at 1.2 µM -35% | [11]; at 3.7 µM -45% | [11]; [17] 6% | [11]; at 11.0 µM -43% | [11]; at 33.0 µM -43% | [11]; [18] 7% | [11]; at 50.0 µM -35.5% | [11]; at 100.0 µM -33% | [12]; at 1.2 µM 2% | [12]; at 3.7 µM -6% | [12]; at 11.0 µM -6% | [12]; at 33.0 µM 19% | [12]; at 100.0 µM 5% | [13]; at 1.2 µM -24% | [13]; at 3.7 µM -44% | [13]; at 11.0 µM -47% | [13]; at 33.0 µM -28% | [13]; at 100.0 µM -42% | [14]; at 1.2 µM -47% | [14]; at 3.7 µM -43% | [14]; at 11.0 µM -39% | [14]; at 33.0 µM -38% | [14]; at 100.0 µM -42% | [15]; [17] 4% | [15]; [18] 22% | [15]; at 50.0 µM -23.4% | [16]; at 1.2 µM -35% | [16]; at 3.7 µM -38% | [16]; at 11.0 µM -39% | [16]; at 33.0 µM -38% | [16]; at 100.0 µM -38%
